Test results reported in PubChem BioAssay (NCATS).
Several values for one entry are separate records, joined by “and”; a condition that tells them apart may be missing. Identical values can stand only once. Records with an inconclusive call do not appear. Activity calls are given as the source filed them. Calls come from the whole dose curve; as a rule, active = well fitted curve in the direction sought with a large enough effect; inconclusive = small, poorly fitted or top-dose-only effect, or another doubt; inactive = no such curve, though single readings can be large; an effect the other way counts as inactive or inconclusive.

What was measured:
[1] = target: Cellular tumor antigen p53 (Homo sapiens) (UniProt P04637); assay: Primary qHTS for small molecule compounds that upregulate eGFP-tagged delta133p53alpha (in N-terminal) cells. (AID 2060322); settings: NCI-H358 eGFP-delta133p53alpha fluorescence, 24 h; activation: stronger effect = higher value; note: nearly all actives have a fitted effect of over 75% in size;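 for activation: cells pre-induced with doxycycline then dosed without doxycycline; 0% = DMSO vehicle and 100% = reference activator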
Cellular tumor antigen p53 (Homo sapiens), sequence (P04637 whole entry, looked up): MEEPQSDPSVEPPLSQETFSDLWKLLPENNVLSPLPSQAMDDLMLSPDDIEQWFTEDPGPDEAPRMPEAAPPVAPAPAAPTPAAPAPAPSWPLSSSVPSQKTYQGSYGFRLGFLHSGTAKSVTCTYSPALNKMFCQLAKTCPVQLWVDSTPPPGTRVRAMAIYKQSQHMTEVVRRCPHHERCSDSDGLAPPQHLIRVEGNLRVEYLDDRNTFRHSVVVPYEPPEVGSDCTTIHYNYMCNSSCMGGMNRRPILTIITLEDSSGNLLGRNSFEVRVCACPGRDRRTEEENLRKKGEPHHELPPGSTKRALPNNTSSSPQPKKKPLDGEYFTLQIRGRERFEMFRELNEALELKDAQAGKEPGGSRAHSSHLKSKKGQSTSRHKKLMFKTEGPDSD
How it was run: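 NCI-H358 cells pre-induced 24 h with 10 ng/ml doxycycline for eGFP-delta133p53alpha, plated dox-free and exposed 24 h at 37C to titrated compounds. Fixed, Hoechst-stained; gated GFP peak intensity by laser scanning cytometry, normalized to DMSO (0%) and 57.5 uM 5-azacytidine (100%).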

[2] = BET inhibitor-based combinations targeting novel dependencies in MECOM-rearranged (r) AML: SET-2 cell line (AID 2202231); settings: SET-2 AML cells viability, CellTiter-Glo luminescence, 48 h; viability: stronger effect = lower value, concentration not given here; note: nearly all actives have a fitted effect of over 35% in size;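 for viability: plate controls were DMSO treated cells for no effect and wells without cells for full effect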
How it was run: (§1)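 AML cell lines seeded at 500 cells/well, treated with 11-point dose curves for 48 h. Viability by CellTiter-Glo luminescence, normalised to DMSO and empty wells; activity expressed as AUC and per-cell-line Z-transformed AUC.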

[3] = BET inhibitor-based combinations targeting novel dependencies in MECOM-rearranged (r) AML: OCI-AML3 cell line (AID 2202232); settings: CellTiter-Glo luminescence, 48 h; Potency: OCI-AML3 viability; series mostly up to 46 µM; note: nearly all actives have a fitted effect of over 35% in size;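 for viability (% of control): plate controls were DMSO vehicle wells for no effect and wells without cells for full effect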
How it was run: as §1

[4] = BET inhibitor-based combinations targeting novel dependencies in MECOM-rearranged (r) AML: MV-4-11 cell line (AID 2202233); settings: MV-4-11 AML viability, CellTiter-Glo luminescence, 48 h; series mostly up to 46 µM; note: nearly all actives have a fitted effect of over 45% in size;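 for viability, % of control: plate controls were DMSO for no effect and blank wells for full effect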
How it was run: (§2)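 Cells at 500/well were exposed for 48 hr to MIPE v5.0 drugs as 11-point dose curves. Viability was read by CellTiter-Glo luminescence and normalized to DMSO and empty-well controls. Activity was expressed as AUC and per-cell-line Z-AUC.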

[5] = BET inhibitor-based combinations targeting novel dependencies in MECOM-rearranged (r) AML: HNT-34 cell line (AID 2202234); settings: HNT-34 AML viability, CellTiter-Glo luminescence, 48 h; series mostly up to 46 µM; note: nearly all actives have a fitted effect of over 35% in size;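 for viability (% of control): plate controls were vehicle wells for no effect and cell-free wells for full effect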
How it was run: as §2

[6] = BET inhibitor-based combinations targeting novel dependencies in MECOM-rearranged (r) AML: AML-191 cell line (AID 2202236; note: nearly all actives have a fitted effect of over 35% in size;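 for viability (% of control): plate controls were vehicle wells for no effect and wells without cells for full effect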); settings: AML-191 viability, CellTiter-Glo luminescence, 48 h; series mostly up to 46 µM
How it was run: as §1

[7] = BET inhibitor-based combinations targeting novel dependencies in MECOM-rearranged (r) AML: AML-194 cell line (AID 2202237; note: nearly all actives have a fitted effect of over 40% in size;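 for viability (% of control): plate controls were vehicle wells for no effect and wells without cells for full effect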); settings: AML-194 (MECOM-r AML) viability, CellTiter-Glo, 48 h; series mostly up to 46 µM
How it was run: as §1

[8] = BET inhibitor-based combinations targeting novel dependencies in MECOM-rearranged (r) AML: UCSD-AML1 cell line (AID 2202235); settings: UCSD-AML1 AML cells viability, CellTiter-Glo, 48 h; series mostly up to 46 µM; note: nearly all actives have a fitted effect of over 40% in size;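 for viability (% of control): plate controls were DMSO vehicle wells for no effect and blank wells for full effect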
How it was run: as §2
Potency is the fitted concentration of half-maximal effect.

OC[C@@H](O)[C@@H](O)[C@H](O)[C@@H](O)CO
inactive: activation [1] 6.34% | viability [2] 117% | Potency [3] | Potency [4] | Potency [5] | Potency [6] | Potency [7]

O=S(=O)(O)CCS
inactive: activation [1] 32.2% and 4.28% | viability [2] 120% | Potency [3] | Potency [4] | Potency [5] | Potency [8] | Potency [6] | Potency [7]

CC[C@]1(O)C[C@H]2CN(CCc3c([nH]c4ccccc34)[C@@](C(=O)OC)(c3cc4c(cc3OC)N(C=O)[C@H]3[C@@](O)(C(=O)OC)[C@H](OC(C)=O)[C@]5(CC)C=CCN6CC[C@]43[C@@H]65)C2)C1
inactive: activation [1] 54.7%
active: Potency [2] 0.833 µM | Potency [3] 0.166 µM | Potency [4] 0.166 µM | Potency [5] 0.209 µM | Potency [6] 0.263 µM | Potency [7] 0.296 µM

CCc1cc(C(N)=S)ccn1
inactive: activation [1] -7.53% and 9.71% | viability [2] 109% | Potency [3] | Potency [4] | Potency [5] | Potency [8] | Potency [6] | Potency [7]

COc1cc2c(cc1OC)[C@@H]1C(=O)c3ccc4c(c3O[C@@H]1CO2)C=CC(C)(C)O4
active: Potency [2] 13.2 µM | Potency [3] 0.525 µM | Potency [4] 6.61 µM | Potency [5] 23.5 µM | Potency [6] 9.34 µM | Potency [7] 20.9 µM
inactive: activation [1] -3.86%

C=CC(=O)Nc1cc2c(Nc3ccc(F)c(Cl)c3)ncnc2cc1OCCCN1CCOCC1
active: Potency [1] 4.9 µM | Potency [2] 14.8 µM | Potency [3] 4.68 µM | Potency [4] 1.32 µM | Potency [5] 2.63 µM | Potency [8] 4.68 µM | Potency [7] 11.8 µM

CCOC(=O)C1=C[C@@H](OC(CC)CC)[C@H](NC(C)=O)[C@@H](N)C1
inactive: activation [1] -8.89% | viability [2] 112% | Potency [3] | Potency [4] | Potency [5] | Potency [8] | Potency [7]

S=c1nc[nH]c2nc[nH]c12
active: Potency [2] 2.63 µM | Potency [3] 1.86 µM | Potency [4] 0.417 µM | Potency [5] 16.6 µM | Potency [8] 3.72 µM | Potency [7] 0.59 µM
inactive: activation [1] -18.4% and 17.9%

O=P(O)(O)C(O)(Cn1ccnc1)P(=O)(O)O
inactive: activation [1] -20.1% | viability [2] 112% | viability (% of control) [3] 121% [at 5.12 µM] | viability, % of control [4] 141% [at 5.12 µM] | viability (% of control) [5] 108% [at 5.12 µM] | viability (% of control) [8] 117% [at 5.12 µM] | viability (% of control) [6] 112% [at 5.12 µM] | viability (% of control) [7] 119% [at 5.12 µM]

CC(C)C(C)C=CC(C)C1CCC2C3=CC=C4CC(O)CCC4(C)C3CCC21C (stereo not drawn)
inactive: activation [1] 11% | viability [2] 121% | Potency [3] | Potency [4] | Potency [5] | Potency [6]

CO[C@@H]1[C@@H](OC(N)=O)[C@@H](O)[C@H](Oc2ccc3c(O)c(NC(=O)c4ccc(O)c(CC=C(C)C)c4)c(=O)oc3c2C)OC1(C)C
inactive: activation [1] -10.7% and -17.4% | viability [2] 122% | Potency [3] | Potency [4] | Potency [5] | Potency [8] | Potency [6] | Potency [7]

CC(=O)SC[C@@H](C)C(=O)N1CCC[C@H]1C(=O)N[C@@H](Cc1ccccc1)C(=O)O
inactive: activation [1] -26.8% | viability [2] 115% | Potency [3] | Potency [4] | Potency [5] | Potency [8] | Potency [6] | Potency [7]

CCCCCCCCc1ccc(CCC(N)(CO)CO)cc1
active: Potency [2] 26.3 µM | Potency [3] 13.2 µM | Potency [4] 14.8 µM | Potency [5] 18.6 µM | Potency [6] 16.6 µM
inactive: activation [1] 2.16%

O=C(NCCO[N+](=O)[O-])c1cccnc1
active: Potency [4] 4.68 µM
inactive: activation [1] -0.853% and 0.837% | viability [2] 114% | Potency [3] | Potency [5] | Potency [8] | Potency [6] | Potency [7]

NS(=O)(=O)c1cc2c(cc1Cl)NC(C(Cl)Cl)NS2(=O)=O (stereo not drawn)
inactive: activation [1] -14.1% and -9.47% | viability [2] 112% | Potency [4] | Potency [5] | Potency [8] | Potency [7]
active: Potency [3] 16.6 µM

O=c1ccn([C@@H]2O[C@H](CO)[C@H](O)[C@@H]2F)c(=O)[nH]1
inactive: activation [1] -22.6% | viability [2] 107% | Potency [3] | Potency [4] | Potency [5] | Potency [8] | Potency [7]

CC(C)(Sc1cc(C(C)(C)C)c(O)c(C(C)(C)C)c1)Sc1cc(C(C)(C)C)c(O)c(C(C)(C)C)c1
active: Potency [7] 13.2 µM
inactive: activation [1] 5.08% and 14.9% | viability [2] 103% | Potency [3] | Potency [4] | Potency [5] | Potency [8]
